# Tau fluor cs = counter-screen for tau fibril formation inhibitors; 280,000 compounds, 0.93% hits; tau K18 P301L Alexa594 fluorescence, heparin fibrillization; Potency, µM (titrated, usually from 57.7 µM), inactives show at the highest dose activity change, negative = decrease; further: nearly all actives have a fitted effect of over 55% in size
#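 Human tau K18 P301L (15 uM unlabeled, 0.24 uM Alexa 594-labeled) in 100 mM sodium acetate pH 7 with 20 uM heparin, 6 hr at 37 C. ThT 30 uM added, 1 hr ambient; Alexa 594 FP and total fluorescence read at 555/632 nm.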
# GoLoco inh red = RGS12 GoLoco-Gai1 interaction inhibition; Gai1:RGS12 GoLoco peptide FP, rhodamine, 10 min; Potency, µM (series often up to 61.6 µM), for inactives: at the highest dose activity, negative = inhibition, actives largely listed as inhibitors; 230,000 compounds, 0.44% hits; AID 880; active means well fitted inhibition curve with a large enough effect, not every such curve was filed as active; inactive means no such curve, though single readings can be large or run the other way; further: nearly all actives have a fitted effect of over 30% in size
# Target sequence (P63096 whole entry, looked up): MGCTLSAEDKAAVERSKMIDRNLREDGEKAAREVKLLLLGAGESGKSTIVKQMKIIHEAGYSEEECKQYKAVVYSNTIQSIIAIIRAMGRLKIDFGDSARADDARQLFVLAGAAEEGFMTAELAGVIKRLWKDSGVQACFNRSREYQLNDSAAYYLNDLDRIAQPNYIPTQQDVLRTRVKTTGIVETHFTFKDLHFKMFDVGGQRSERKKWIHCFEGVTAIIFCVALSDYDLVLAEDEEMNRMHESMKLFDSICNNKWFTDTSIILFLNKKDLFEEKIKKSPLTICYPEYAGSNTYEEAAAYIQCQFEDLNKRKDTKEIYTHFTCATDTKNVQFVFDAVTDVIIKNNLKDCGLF
# TexasRed fluor = alters Texas Red total fluorescence, flagging assay interference; TRb/SRC2 Texas Red total fluorescence interference; Potency, µM (highest dose often 106 µM), for the others: top-dose fluorescence change, negative = quenching; 280,000 compounds, 0.29% hits; active means well fitted curve in either direction with a large enough effect; inconclusive means small, poorly fitted or top-dose-only effect
#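 Human TRb ligand-binding domain at 0.6 uM with 20 nM Texas Red SRC2 peptide in Tris buffer containing 1 uM T3 and 5% DMSO, incubated with compound 5 h at ambient temperature. Total fluorescence (555/632 nm) calculated as parallel + 2 × perpendicular.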
# TRb SRC2 PPI = inhibitors of human thyroid hormone receptor beta-SRC2 interaction. P10828. AID 1469. TRbeta-SRC2 peptide binding, fluorescence polarization; receptor liganded with 1 µM T3. 280,000 compounds, 0.065% hits. Potency, µM (top dose mostly 106 µM), without a hit: at the top dose activity change, negative = inhibition, most hits filed as inhibitors;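 further: plate controls were bound peptide for no effect and peptide without receptor for full effect; nearly all actives have a fitted effect of over 50% in size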
#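 A fluorescence polarization screen tested compounds at multiple concentrations against complex formation between 0.6 uM TRb ligand-binding domain and 20 nM Texas Red SRC2 peptide, with 1 uM T3 present; readout after 5 hr.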
# Tau fibril ThT = blocks human tau fibril formation measured by thioflavin T | recombinant tau K18 P301L, heparin-induced fibrillization, ThT fluorescence | Potency, µM (doses to about 57.4 µM), without a hit: top-dose activity, negative = inhibition, hits mostly inhibitors | 270,000 compounds, 2.1% hits | AID 1460; further: nearly all actives have a fitted effect of over 55% in size
# Target sequence (P10636 561-689 P618L limits assumed): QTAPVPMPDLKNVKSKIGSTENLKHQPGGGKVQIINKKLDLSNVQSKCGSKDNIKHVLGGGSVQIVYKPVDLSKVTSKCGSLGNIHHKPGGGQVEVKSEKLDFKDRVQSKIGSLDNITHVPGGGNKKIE
#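 K18 P301L tau (15 uM + 0.24 uM Alexa 594-tagged), heparin 20 uM, NaOAc pH 7, 6 h 37 C; ThT 30 uM, 1 h RT, ex 450/em 510 nm.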
# Tau FP inhib = inhibitors of human tau fibril formation; K18 P301L tau heparin fibrillization, Alexa594 FP, 6 h; Potency, µM (titrated, usually from 57.7 µM), inactives show at the highest dose activity, negative = inhibition, actives largely listed as inhibitors; 280,000 compounds, 0.39% hits; AID 1468; further: nearly all actives have a fitted effect of over 55% in size
#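 Heparin (20 uM) drove fibril formation of recombinant tau K18 P301L, 15 uM unlabeled with 0.24 uM Alexa 594 label, for 6 hr at 37 C in 100 mM sodium acetate pH 7. Fluorescence polarization (555/632 nm) read 1 hr after 30 uM ThT.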
# * hit, by the source's call; ? = inconclusive; nt = no result shown; [ ] = remark or other dose. Only some compounds are listed: those with a hit (about 3.2% of all), similar ones and a draw of the others. Unless noted, the call rests on the fitted dose curve; in most records, active means well fitted curve in the direction sought with a large enough effect; inconclusive means small, poorly fitted or top-dose-only effect, or another doubt; inactive means no such curve, though single readings can be large; an effect the other way counts as inactive or inconclusive. Unless noted, on the % scale 0 is the no-effect control and ±100 the full control effect; potency means the concentration at half of the fitted maximal effect.
SMILES,Tau fluor cs,GoLoco inh red,TexasRed fluor,TRb SRC2 PPI,Tau fibril ThT,Tau FP inhib
CC(C)[C@H](NC(=O)CNC(=O)OC(C)(C)C)C(=O)N[C@H](C=O)C(C)C,-2%,3%,-1%,-22%,-6%,-5%
COC(=O)CC1c2ccccc2C(Cc2ccc(OC)cc2)C(C)N1C(=O)OC (stereo unspecified),8%[11.6 µM],6%[14.2 µM],-2%[11.2 µM],5%[11.2 µM],13%[11.5 µM],2%[11.6 µM]
OC[C@H]1O[C@@H](O[C@@H]2OC=C[C@H]3[C@H](O)[C@@H]4O[C@]4(CO)[C@@H]23)[C@H](O)[C@@H](O)[C@@H]1O,nt,nt,-2%,3%,nt,nt
CC(=O)/C(N=Nc1ccc(C(=O)O)cc1)=C(\C)O,-11%,-9%,-3%,-3%,-12%,-7%
CCN(CC)c1ccc(/C=C2\C(=O)N(c3nnc(C)c(=O)[nH]3)N=C2C)cc1,6%,206%,-5%,2%,7.9µM*,?
CN(C)c1ccc(-c2ccc3ncnc(N(C)Cc4ccco4)c3c2)cc1,nt,5%,nt,nt,nt,nt
CCN1/C(=C\C=C(C(C)=O)C(C)=O)Sc2ccccc21,-7%,19%,-2%,-5%,?,10%
Cc1ccc(NS(=O)(=O)c2ccc3nc(-c4ccccc4)[nH]c3c2)c(Cl)c1,?,nt,0%,4%,12%,14µM*
CC/C=C\CC[C@H](OC(=O)c1ccc(Br)cc1)C1=CCCCC1=O,-3%[11.6 µM],nt,3%[11.2 µM],2%[11.2 µM],-7%[11.5 µM],-6%[11.6 µM]
COc1ccc([C@H]2Oc3cc(O)cc(O)c3C(=O)C2[C@@H]2C(=O)c3c(O)cc(O)cc3O[C@@H]2c2ccc(OC)cc2)cc1 (stereo partly specified),-29%,17%,-22%,?,?,18µM*
Cc1cc2c(c(=O)o1)[C@@H](O)[C@H]1O[C@@H]1C2=O,?,nt,1%[11.2 µM],1%[11.2 µM],?,?
CC(C)(C)c1ccc(/C=N/NC(=O)Cc2c[nH]c3ccccc23)cc1,14µM*[quencher],6%,-4%,-17%,?,-14%
Cc1ccc(N=Nc2[nH]c3ccccc3c2O)cc1,2%,13µM*,-5%,-5%,7%,-11%
N#Cc1cc(O)c(-n2nnc3ccccc32)cc1C#N,-3%,2%,-2%,-8%,-9%,-1%
CCOc1ccccc1NC(=O)C1CCCN1S(=O)(=O)c1ccc2nc(-c3ccccc3)[nH]c2c1 (stereo unspecified),10µM*[quencher],nt,-2%,5%,4%,?
C=C(C)C(=O)OCCC[Si](OC)(OC)OC,nt,nt,3%[201 µM],2%[201 µM],nt,nt
Cc1ccc2[nH]cc(C(c3ccccc3)c3ccc(C)s3)c2c1 (stereo unspecified),10µM*[quencher],nt,-1%,0%,-19%,-17%
O=C(N/N=C/c1ccc(N2CCOCC2)cc1)c1ccccn1,-17%,10%,-2%,1%,14µM*,-3%
CCOc1ccc(NC(=O)c2c(NCc3cccs3)sc3c2CCC(C)C3)cc1 (stereo unspecified),-24%,nt,355µM*[quencher],-21%,?,4%
CN(CCO)c1cc(Sc2nc3ccccc3s2)c2nonc2c1[N+](=O)[O-],?,-30%,-1%,1%,28µM*,-14%
CSCC[C@H](NC(=O)[C@H](CCCN=C(N)N)NC(=O)[C@@H]1CCCN1C(=O)[C@H](Cc1ccccc1)NC(=O)[C@H](C)NC(=O)[C@H](CC(C)C)NC(=O)[C@H](Cc1ccc(O)cc1)NC(=O)[C@H](CC(N)=O)NC(=O)[C@@H](N)CCSC)C(N)=O,nt,nt,-2%,-1%,nt,nt
CC(C)(C)C(=O)c1sc(Nc2ccccc2)nc1N,?,-1%,-4%,-9%,?,19%
COc1ccc(Nc2nc(N)nc(CSc3nc4cc(OC)ccc4s3)n2)cc1,14µM*[quencher],nt,-13%,9%,?,-2%
C=CCOC(=O)N[C@@H](c1ccc(Br)cc1)C(C(C)=O)C(C)=O,-2%,-2%,-2%,4%,-1%,?
CC(=O)C1=C(c2cccc([N+](=O)[O-])c2)N(C(C)=O)n2c(C)nnc2S1,-29%,-4%,-7%,-5%,3.5µM*,?
SMILES,Tau fluor cs,GoLoco inh red,TexasRed fluor,TRb SRC2 PPI,Tau fibril ThT,Tau FP inhib
CN(C)c1ccc(NC(=O)c2sc(SCC(=O)Nc3nccs3)nc2N)cc1,14µM*[quencher],-39%,-6%,3%,4µM*,11%
CN(/N=C\c1ccccc1O)c1ccc2ccccc2n1,nt,-4%[14.2 µM],nt,nt,nt,nt
Cn1cnc([N+](=O)[O-])c1[Se]c1nc(N)nc2c1ncn2[C@@H]1O[C@@H](CO)[C@H](O)[C@@H]1O,nt,0%[14.2 µM],nt,nt,nt,nt
CC(C)N1C(=O)/C(=C\c2nc3ccccc3c(=O)[nH]2)c2ccccc21,?,-114%,-2%,6%,28µM*,15%
Cc1nn(C)c(C)c1N1C(=O)c2cccc3c(Br)ccc(c23)C1=O,11%,5%,0%,?,9%,5%
Cc1cc(Nc2ccc(F)c(F)c2)nc(-c2ccccc2O)n1,-23%,2%,3%,4%,-3%,?
COC(=O)CCCC1=CC2=C(c3ccccc3)C(=O)C(C)(OC(=O)C3CCCC3)C(=O)C2=CN1CCCOC(C)C (stereo unspecified),-16%[11.6 µM],30%[14.2 µM],-17%[11.2 µM],7%[11.2 µM],?,11%[11.6 µM]
Cc1[nH]c2ccccc2c1/C=N/NC(N)=S,-18%,5%,-2%,1%,?,-2%
COc1ccc(-c2ccc(OC)c(C3C4C=CCCC4(C)C(=O)N3Cc3ccccc3)c2)cc1OC (stereo unspecified),nt,nt,-2%,0%,nt,nt
CCC(Oc1ccc(F)cc1)C(=O)Nc1nc2c(s1)CCCC2 (stereo unspecified),-27%,nt,4%,-8%,?,-9%
OC1(c2ccc(Cl)c(C(F)(F)F)c2)CCN(CCCC(c2ccc(F)cc2)c2ccc(F)cc2)CC1,nt,nt,-4%,-2%,nt,nt
N=c1oc2c3c4c(cc2cc1C(=O)Nc1ccccc1)CCCN4CCC3,10%,4µM*,1%,-12%,-1%,0%
COC(=O)C1=C(C(=O)OC)C(c2cc(Br)ccc2O)c2sc(=O)[nH]c2S1 (stereo unspecified),?,-2%,-1%,-14%,28µM*,-13%
O=C(/C=C/c1ccc(N2CCCCC2)c([N+](=O)[O-])c1)c1ccc(S(=O)(=O)N2CCCC2)cc1,-28%,15%,-1%[53 µM],2%[53 µM],10µM*,?
O=C(CNC(=O)c1ccc([N+](=O)[O-])cc1)c1ccccc1,-3%,4%,0%,4%,-15%,1%
O=C(OCc1csc(Nc2ccccc2)n1)c1ccc(Cl)cc1,13µM*[quencher],-5%,-5%,-9%,?,?
Cc1c(-c2cccc(NC(=O)c3ccc(F)c(F)c3)c2)nc2ncccn12,-10%,nt,-5%,-3%,?,-9%
CC(C)(C)Nc1oc(-c2ccccc2)nc1-c1cccc2ccccc12,-1%,1%,0%,-2%,-6%,7%
